Assay outcomes (PubChem BioAssay)
Rows were chosen to be rich in hits. Some 3.5% of all compounds tested hit in one or more screens of this group.
TEAD-YAP block: TEAD-YAP interaction inhibition | HEK-TIYL cells, TEAD-Gal4/YAP UAS-luciferase luminescence | 640,000 compounds, 1.4% hits | inhibition, % at 9.12 µM | AID 1259422; in the data active means inhibition above about 32%;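 further: 0% = median of test compound wells and 100% = reference inhibitor wells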
GPR151 activ: human GPR151 activation; Q8TDV0; PathHunter beta-arrestin GPR151 cells, luminescence; activation, % at 11.2 µM; 650,000 compounds, 1% hits; AID 1508602; in the data active means activation above about 4.9%;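 further: 0% = median of compound wells and 100% = cells with positive control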
Target sequence (Q8TDV0 whole entry, looked up): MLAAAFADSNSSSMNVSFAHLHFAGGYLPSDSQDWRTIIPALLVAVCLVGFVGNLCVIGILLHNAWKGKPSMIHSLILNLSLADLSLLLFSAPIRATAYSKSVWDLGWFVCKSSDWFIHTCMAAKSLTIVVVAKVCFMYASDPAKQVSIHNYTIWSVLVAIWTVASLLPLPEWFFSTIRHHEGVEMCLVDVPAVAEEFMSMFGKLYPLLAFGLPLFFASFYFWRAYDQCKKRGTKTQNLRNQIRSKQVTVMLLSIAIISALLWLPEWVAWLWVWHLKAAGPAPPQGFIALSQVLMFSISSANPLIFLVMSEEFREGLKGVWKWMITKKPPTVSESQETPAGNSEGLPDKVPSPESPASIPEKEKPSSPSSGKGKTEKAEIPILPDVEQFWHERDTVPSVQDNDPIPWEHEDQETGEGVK
MITF primary: inhibitors of human MITF. AlphaScreen MITF homodimerization, bead proximity signal. inhibition, % at 2.6 µM. 650,000 compounds, 0.91% hits. AID 1259374; in the data active means inhibition above about 50%;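 further: 0% = vehicle wells with protein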
FBW7 activator: activators of human E3 ligase FBW7 | 650,000 compounds, 0.13% hits | AID 1259310 | normalized activity (activation), % at 26.1 µM | AlphaScreen FBW7–phospho-cyclin E peptide binding, activator screen; in the data active means normalized activity above about 1.9%;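 further: purified mutant Fbw7 with reduced substrate affinity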
An asterisk follows results filed as active.

SMILES | TEAD-YAP block | GPR151 activ | MITF primary | FBW7 activator
COc1cccc(C2NC(=O)NC(C)=C2C(=O)Nc2ccc(F)cc2)c1OC (stereo not drawn) | 43* | -2 | -16 | 0
COC(=O)c1cccc(NC(=O)COc2ccccc2Br)c1 | 43* | 0 | 3 | 0
Cc1ccccc1-n1nnnc1Sc1ccc([N+](=O)[O-])c2cnccc12 | 44* | 1 | -7 | 0
Cc1cc(C(=O)NNC(=O)CC23CC4CC(CC(C4)C2)C3)c(C)n1-c1ccccc1 | 7 | 2 | -5 | 0
CC1=CC(C)(C)Nc2ccc(OC(=O)c3cccs3)cc21 | 3 | 0 | 5 | 0
O=C1N=C(N2CCOCC2)S/C1=C\c1ccc(Cl)cc1Cl | -3 | 0 | -15 | 0
Nc1cc2c(cc1S(=O)(=O)O)C(=O)c1ccccc1C2=O | -11 | -7 | 18 | 0
COc1ccc(-c2csc(=Nc3ccccc3)n2CCCO)cc1OC | 5 | -1 | 11 | 0
Cn1cc(/C=C2/NC(=O)N(c3cccc(Cl)c3)C2=O)c2ccccc21 | 50* | 2 | 10 | 0
CCCCOc1ccc(NC(=O)CSc2nc3ccc(NC(=O)c4ccc(C(C)(C)C)cc4)cc3s2)cc1 | 11 | 1 | 10 | 0
CN1CC(=O)N2CCN(C(=O)c3cc(Cl)cc(Cl)c3)C[C@@H]2C1=O | 13 | 1 | 30 | 0
O=C(Nc1ccc([N+](=O)[O-])cc1Cl)c1cc2ncc(Br)cn2n1 | -4 | -1 | 6 | 0
COc1cccc(/C=N/NC(=O)c2ccc(NC(=O)c3ccc(F)cc3)cc2)c1O | 97* | 0 | 4 | 0
COc1ccc(OC)c(C2C(C#N)=C(N)Oc3c2ccc2ccccc32)c1 (stereo not drawn) | 51* | -2 | 5 | 0
COc1ccccc1NC(=O)CCc1nc(-c2ccc(C(C)(C)C)cc2)no1 | 71* | -2 | -1 | 0
O=C(Nc1cccc(-c2nc3ccccc3[nH]2)c1)c1cc(=O)c2ccccc2o1 | 41* | 0 | -9 | 2
c1cncc(CNc2nc(NC3CC3)c3ncn(-c4ccsc4)c3n2)c1 | 40* | 0 | 7 | 0
O=C(CN1C(=O)c2ccccc2C1=O)Oc1c(-c2ccccc2)oc2ccccc2c1=O | -29 | 0 | -6 | 0
COc1cc(Nc2cccc(C(=O)NCCc3ccc(O)cc3)n2)cc(OC)c1OC | 35* | 1 | 13 | 0
COc1ccc(Nc2cc(C)nc(-n3nc(C)cc3C)n2)c(OC)c1 | 66* | -1 | -7 | -1
Cn1c(/C(C#N)=C/c2ccccc2Cl)nc2ccccc21 | -24 | -1 | 20 | 0
O=C(CCl)Nc1ccc2c(c1)OCCCO2 | 5 | 0 | 10 | 0
CCN(CC(=O)Nc1nc2c(s1)C(=O)CC(C)(C)C2)c1ccccc1 | 9 | 1 | 12 | 0
CN(C)c1ccc(NC2=C([N+](=O)[O-])C(=O)c3ccccc32)cc1 | 2 | -2 | 86* | -1
NC(=O)c1ccccc1Nc1cc(NC(=O)Cc2ccc(CN3CCOCC3)cc2)ncc1C(F)(F)F | 99* | 1 | 6 | 0
SMILES | TEAD-YAP block | GPR151 activ | MITF primary | FBW7 activator
CCN1CCC(Oc2ccc(-c3ccc(COC)cc3)cc2)CC1 | -30 | 4 | 7 | 0
NC(=O)c1cc2ccc(O)cc2oc1=Nc1ccc(-c2ccccc2)cc1 | -9 | 1 | 13 | 1
O=C1CCCN1CCn1cnc2c(NCCc3ccc(O)cc3)nc(N3CCN(c4ccccn4)CC3)nc21 | 36* | 0 | 5 | 0
O=C(O)c1cc(N=Cc2c(O)n(Cc3ccco3)c(=O)[nH]c2=O)ccc1Cl | 5 | 0 | 76* | 0
CC(=O)c1cccc(NC(=O)CCS(=O)(=O)c2cccs2)c1 | -66 | 0 | 23 | 0
NC(=O)/C=C/C(=O)Nc1cccc(C(F)(F)F)c1 | 43* | 0 | 11 | 0
O=C(CN1Cc2ccccc2OC(c2ccsc2)C1)NCCCOc1cccnc1 (stereo not drawn) | -15 | 5 | -5 | 0
CCOC(=O)N1CCc2c(sc(NC(=O)CN3C(=O)CCC3=O)c2C(N)=O)C1 | -4 | -1 | -5 | 0
CC(=O)c1ccc(N2CCN(C(=O)c3ccc4c(c3)OCO4)CC2)cc1 | -8 | 0 | -11 | 0
Cc1nnc(NC(=O)c2ccc(OCC(C)C)cc2)s1 | -47 | 0 | 14 | 0
CCN1/C(=C/c2ccc3cc(NC(C)=O)ccc3[n+]2CC)Sc2ccccc21 | 52* | 0 | 6 | -1
Cn1c(=NC(=O)CN2C(=O)CCC2=O)sc2cc(F)cc(F)c21 | 1 | 2 | -3 | 0
Cc1ccc(OCCOCCOc2ccccc2/C=C(\C#N)C(N)=O)cc1 | 5 | 5 | 7 | 0
N=C1/C(=C\c2ccc(Cl)cc2)C(=O)N=C2SC(N3CCCC3)=NN12 | -4 | 0 | 10 | 0
CCOc1ccc(-c2n[nH]c3c2C(c2cc(OC)ccc2OC)NC3=O)cc1 (stereo not drawn) | 51* | 1 | 4 | 0
COC(=O)c1[nH]c2c(c1C)C(=O)CC(c1ccc(F)cc1)C2 (stereo not drawn) | 40* | 1 | -1 | 0
Cc1[nH]ncc1-c1ccc2nc(NC(=O)C3COc4ccc(F)cc4C3)sc2c1 (stereo not drawn) | 57* | 0 | 36 | 1
C/C(=N\NC(=S)NCCc1ccccc1)c1ccccn1 | 88* | 1 | 26 | -1
CCn1c(O)c(/C=C/C=C/C=Nc2ccccc2)oc1=S | -1 | 0 | 11 | 0
c1ccc(CN2CCC(Nc3ncnc4ccccc34)CC2)cc1 | 33* | 0 | -10 | 0
CCCOc1ccc(-c2cn3ccccc3n2)cc1 | 79* | -8 | 0 | 0
Cc1cc(O)c(NC(=O)c2cc([N+](=O)[O-])ccc2Cl)cc1C | 43* | -1 | 6 | 1
CC1(C)C=C2C(=C(O)CC(c3ccccc3)C2(C#N)C#N)C(=O)C1 (stereo not drawn) | 3 | 0 | 13 | 0
Cc1cc(NNC(=O)c2ccccc2Cl)c2cccc(C)c2n1 | 40* | 0 | -11 | 0
CCS(=O)(=O)Nc1ccc(-c2cn3c(C)csc3n2)cc1 | 33* | 2 | 0 | 0
SMILES | TEAD-YAP block | GPR151 activ | MITF primary | FBW7 activator
CCNC(=O)CNS(=O)(=O)c1ccc(I)cc1 | 8 | 1 | -1 | 0
Cc1cc(NC(=O)/C(=C/c2cccc([N+](=O)[O-])c2)NC(=O)c2cccs2)ccc1Br | 2 | 1 | -11 | 0
COc1ccc(CCNc2nc(Nc3cccnc3)nc3nc[nH]c23)cc1 | 41* | -1 | 14 | 0
Oc1c(Cl)cc(CN2CCOCC2)c2cccnc12 | 86* | 0 | 100* | -1
O=c1c([N+](=O)[O-])c(NCC(O)c2ccccc2)c2ccccc2n1-c1ccccc1 (stereo not drawn) | 12 | 0 | -8 | 0
O=C(CN1CCN(c2ccccc2)CC1)Nc1ccccc1Br | 3 | 3 | 16 | 0
COCCCNCCCOc1c(Cl)cc(C)cc1Br | 51* | 0 | 50 | 0
CCOc1ccccc1-c1cc(C(=O)N/N=C(/C)c2ccccc2)[nH]n1 | 50* | 0 | 9 | 0
